# Experimental data reported in PubChem BioAssay (NCI).
# Several values for one entry are separate records, joined by “and”; a condition that tells them apart may be missing. Identical values can stand only once. Compounds without any hit were thinned out: in the full panel of roughly 79,000, 15% have a hit. Unmarked numbers belong to inactive results. Activity calls are given as the source filed them. Rule as the data show it: active = growth inhibition above about 70%; inactive = the rest.
# Assays:
# [1] = NCI Yeast Anticancer Drug Screen. Data for the rad50 strain (AID 155);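 also: 0% = growth of vehicle-only cultures of the same strain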; settings: S. cerevisiae rad50 strain growth inhibition, active compounds read high; at 50.0 µM unless noted
# In short: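 Cells are treated with compound, grown, and their growth is then scored against vehicle-only cultures of the same repair-deficient yeast strain.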
# [2] = NCI Yeast Anticancer Drug Screen. Data for the mec2-1 strain (AID 157); settings: S. cerevisiae mec2-1 strain, active compounds read high; at 50.0 µM unless noted
# In short: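 Strain: mec2-1 (DNA repair/cell cycle alteration). Compound exposure, then growth measured; inhibition expressed relative to vehicle.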
# [3] = NCI Yeast Anticancer Drug Screen. Data for the sgs1 mgt1 strain (AID 161);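 also: 0% = growth of cultures given vehicle only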; settings: S. cerevisiae sgs1 mgt1 strain, active compounds read high; at 50.0 µM unless noted
# In short: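 Mutant yeast exposed to compound; growth scored against vehicle-only wells.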
# [4] = NCI Yeast Anticancer Drug Screen. Data for the cln2 rad14 strain (AID 165);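 also: 0% = growth equal to vehicle treated cultures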; settings: S. cerevisiae cln2 rad14 strain, active compounds read high; at 50.0 µM unless noted
# In short: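 Compounds are applied to the cln2 rad14 yeast strain, and growth is then compared with that of vehicle-treated cultures to give inhibition.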
# [5] = NCI Yeast Anticancer Drug Screen. Data for the bub3 strain (AID 167); settings: S. cerevisiae bub3 mutant strain, active compounds read high; at 50.0 µM unless noted
# In short: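 Part of a panel of yeast mutants defective in DNA damage repair or cell cycle regulation. Each strain is grown with compound, and inhibition is calculated relative to solvent-treated cultures.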
# [6] = NCI Yeast Anticancer Drug Screen. Data for the mlh1 rad18 strain (AID 175); settings: S. cerevisiae mlh1 rad18 strain growth inhibition, active compounds read high; at 50.0 µM unless noted
# In short: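 Read-out is yeast growth inhibition, calculated against vehicle-only controls. The compound was applied to a strain engineered with DNA damage repair alterations.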
Structure (SMILES),growth inhibition [1],growth inhibition [2],growth inhibition [3],growth inhibition [4],growth inhibition [5],growth inhibition [6]
COCC(Br)C(OC)OC (stereo not given),37.5%,9.1%,58.9%,-1.05%,5.75%,68.3%
CC1CCC(C(C)C)C(NNC(N)=O)C1 (stereo not given),39.5% and 9.65%,12.7% and 3.8%,5% and 6.8%,14.3% and 3.4%,45% and -0.95%,15.9% and 9.6%
CC(=O)N(C(=O)CC(=O)NNCc1ccccc1Cl)c1ccc(Cl)cc1,-11.4%,-14.2%,-19.6%,-11.4%,-17%,6.3%
COC(=O)C(CCSC)NC(=O)C1CSC(C)(C)N1C=O (stereo not given),0.65%,0.2%,39.2%,-1.85%,44.5%,-1.85%
NC(=S)/N=C(/c1nc2ccc(Cl)cc2[nH]c1=O)C(O)c1ccccc1Cl (stereo not given),-2.85%,-21.8%,-20.2%,4.35%,22.5%,5.75%
O=C(O)CNOCN1C(=O)c2ccccc2C1=O,11.6%,-1.25%,13.3%,-21.6%,-16%,14.4%
OC1CSc2nc3ccccc3n2C1 (stereo not given),17.6%,9.25%,12.3%,9.7%,20.8%,38.9%
CN(C)C(C)(CO)CO,17.4%,-6.55%,0.65%,6.45%,9.2%,0.55%
Cn1ccnc1Sc1c([N+](=O)[O-])ncn1C,3.3%,5.95%,3.25%,29.3%,32.5%,10.4%
CC1(C)COC(c2ccc3c(c2)OCO3)N1 (stereo not given),0.5%,-8.45%,-5.7%,-19.6%,-9.75%,0.6%
CC1(C)CC[C@]2(C(=O)O)CC[C@]3(C)C(=CC[C@@H]4[C@@]5(C)CC[C@H](OC6OC(CO)C(O)C(O)C6O)C(C)(C)[C@@H]5CC[C@]43C)[C@@H]2C1 (stereo not given in full),76.2% (active),74.8% (active),47.9%,74.2% (active),82.4% (active),54.4%
CC(C)[Si]1(C(C)C)OCC2OC(n3ccc(=O)[nH]c3=O)C([Se]c3ccccc3)C2O[Si](C(C)C)(C(C)C)O1 (stereo not given),0%,-22.1%,-25.5%,-17.2%,-49.9%,-61.9%
COC(=O)c1cc(Br)cc(Br)c1N,26.1%,-12.9%,0.3%,-35.1%,3.6%,32.4%
CCCCCC[N+](C)(C)C,28%,-16.3%,2.7%,6.75%,31.3%,16.2%
Cc1nc2ncnc(N)c2[nH]1,3.55%,-11%,-12.5%,-28.7%,11.2%,-5.95%
CC1=C(c2ccccc2)OC(c2ccccc2)=C[P+]1(c1ccccc1)c1ccccc1,97.8% (active),99.5% (active),99.4% (active),99.3% (active),99.3% (active),99.2% (active)
CN(C)c1ccc(/C=C(\C#N)C(=O)O)cc1,33.8%,-12.9%,2.8%,11.7%,30.8%,38.2%
COC(=O)C(CCSc1ccccc1)C(=O)OC,0.85%,-4.45%,20.1%,12.1%,28.2%,-3.1%
C[N+]1(CCN[N+]2(C)CCCCC2)CCc2ccccc2C1 (stereo not given),-5.55%,-14.7%,-44.5%,-20.3%,-39.3%,-3.25%
C=CCSc1cccc(C)c1,-19.4%,14.9%,-12.6%,-25.6%,-14.1%,-16.1%
